Results published in ChEMBL document CHEMBL3988442, “University of Dundee, Small-Polar-MMV Screening Library” (2021).
For some assays here: Measured potencies and affinities stand elsewhere.

Experiments:
Set-up in all cases: scale not given: direction of the effect not stated beside the values
[1] = biological target: Protein translocase subunit SecA (Escherichia coli (strain K12)) (UniProt P10408); assay: Assay to Identify E. coli SecA ATPase Inhibitors; assay type: functional; settings: 30 µM
Protein translocase subunit SecA (Escherichia coli (strain K12)), sequence (P10408 whole entry): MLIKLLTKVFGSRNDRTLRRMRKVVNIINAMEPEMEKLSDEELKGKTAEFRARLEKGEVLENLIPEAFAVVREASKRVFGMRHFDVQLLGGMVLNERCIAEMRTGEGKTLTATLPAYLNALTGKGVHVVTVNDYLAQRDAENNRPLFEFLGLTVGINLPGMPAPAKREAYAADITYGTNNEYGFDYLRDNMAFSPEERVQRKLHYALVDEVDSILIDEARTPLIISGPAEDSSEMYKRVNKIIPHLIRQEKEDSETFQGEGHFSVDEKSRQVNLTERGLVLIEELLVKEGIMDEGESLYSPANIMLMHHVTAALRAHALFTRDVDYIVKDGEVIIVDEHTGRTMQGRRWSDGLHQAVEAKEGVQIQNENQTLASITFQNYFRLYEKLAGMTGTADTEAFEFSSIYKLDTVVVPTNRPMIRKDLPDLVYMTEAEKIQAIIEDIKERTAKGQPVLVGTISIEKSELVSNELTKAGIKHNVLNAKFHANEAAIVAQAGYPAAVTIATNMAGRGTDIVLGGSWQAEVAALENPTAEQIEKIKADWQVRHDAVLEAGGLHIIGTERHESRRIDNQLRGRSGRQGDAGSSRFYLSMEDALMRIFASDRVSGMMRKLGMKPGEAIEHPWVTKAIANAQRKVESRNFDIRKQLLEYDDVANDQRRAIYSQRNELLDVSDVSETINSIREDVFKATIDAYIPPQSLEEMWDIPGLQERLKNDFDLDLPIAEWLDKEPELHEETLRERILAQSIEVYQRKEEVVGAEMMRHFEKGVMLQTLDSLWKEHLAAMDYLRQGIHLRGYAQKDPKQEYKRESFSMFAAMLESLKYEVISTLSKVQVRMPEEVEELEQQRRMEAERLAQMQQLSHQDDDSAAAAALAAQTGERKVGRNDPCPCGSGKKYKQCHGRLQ

[2] = biological target: T1, Ubiquitin-activating enzyme e1, putative (Leishmania donovani (strain BPK282A1)) (UniProt E9BSI1); assay: Leishmania donovani Ubiquitin Activating Enzyme (LdE1); assay type: functional; settings: 30 µM
T1 sequence (whole entry): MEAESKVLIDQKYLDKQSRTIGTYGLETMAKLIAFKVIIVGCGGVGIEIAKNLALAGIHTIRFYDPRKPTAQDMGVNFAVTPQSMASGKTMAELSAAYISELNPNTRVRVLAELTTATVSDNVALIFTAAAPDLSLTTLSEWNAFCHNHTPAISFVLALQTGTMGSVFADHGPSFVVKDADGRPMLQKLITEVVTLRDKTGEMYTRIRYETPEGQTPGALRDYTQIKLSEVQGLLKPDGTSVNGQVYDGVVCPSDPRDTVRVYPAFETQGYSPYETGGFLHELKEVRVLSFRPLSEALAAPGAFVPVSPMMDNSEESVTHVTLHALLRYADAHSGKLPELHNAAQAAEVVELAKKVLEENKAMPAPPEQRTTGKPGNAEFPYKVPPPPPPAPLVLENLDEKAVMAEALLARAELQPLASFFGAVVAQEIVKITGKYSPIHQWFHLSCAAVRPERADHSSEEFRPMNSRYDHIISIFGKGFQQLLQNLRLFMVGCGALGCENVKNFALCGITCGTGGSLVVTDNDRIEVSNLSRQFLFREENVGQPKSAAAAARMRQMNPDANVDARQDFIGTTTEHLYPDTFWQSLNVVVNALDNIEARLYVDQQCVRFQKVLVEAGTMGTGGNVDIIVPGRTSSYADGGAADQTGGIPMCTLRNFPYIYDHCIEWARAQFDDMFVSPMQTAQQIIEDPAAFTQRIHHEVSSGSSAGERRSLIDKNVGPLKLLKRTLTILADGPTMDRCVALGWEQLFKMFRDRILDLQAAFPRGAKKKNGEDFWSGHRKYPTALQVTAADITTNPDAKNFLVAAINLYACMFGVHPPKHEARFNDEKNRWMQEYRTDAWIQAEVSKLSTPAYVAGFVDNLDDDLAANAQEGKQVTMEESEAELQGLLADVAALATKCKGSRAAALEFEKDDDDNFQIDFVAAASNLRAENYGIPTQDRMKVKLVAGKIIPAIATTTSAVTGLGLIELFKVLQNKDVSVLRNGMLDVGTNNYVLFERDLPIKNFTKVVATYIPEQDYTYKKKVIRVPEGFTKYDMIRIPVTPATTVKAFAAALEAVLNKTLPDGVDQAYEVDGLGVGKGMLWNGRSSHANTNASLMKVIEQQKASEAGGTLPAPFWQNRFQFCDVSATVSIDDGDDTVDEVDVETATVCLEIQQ

[3] = biological target: AMP-activated protein kinase, AMPK (Homo sapiens) (UniProt P54646+O43741+P54619+Q9UGJ0+Q9Y478+Q13131+Q9UGI9); assay: AMP-dependent Kinase enzyme assay. An in vitro enzyme assay that detects ADP turnover that is directly proportional to AMPK activity. This uses naive AMPK that is activated during the assay with MK-8722; assay type: functional; settings: 30 µM
[4] = biological target: Sialic acid-binding Ig-like lectin 9 (Homo sapiens) (UniProt Q9Y336); assay: Hs-Siglec9 ALPHAscreen SOP 20170721; settings: 10 µM
Sialic acid-binding Ig-like lectin 9 (Homo sapiens), sequence (Q9Y336 whole entry): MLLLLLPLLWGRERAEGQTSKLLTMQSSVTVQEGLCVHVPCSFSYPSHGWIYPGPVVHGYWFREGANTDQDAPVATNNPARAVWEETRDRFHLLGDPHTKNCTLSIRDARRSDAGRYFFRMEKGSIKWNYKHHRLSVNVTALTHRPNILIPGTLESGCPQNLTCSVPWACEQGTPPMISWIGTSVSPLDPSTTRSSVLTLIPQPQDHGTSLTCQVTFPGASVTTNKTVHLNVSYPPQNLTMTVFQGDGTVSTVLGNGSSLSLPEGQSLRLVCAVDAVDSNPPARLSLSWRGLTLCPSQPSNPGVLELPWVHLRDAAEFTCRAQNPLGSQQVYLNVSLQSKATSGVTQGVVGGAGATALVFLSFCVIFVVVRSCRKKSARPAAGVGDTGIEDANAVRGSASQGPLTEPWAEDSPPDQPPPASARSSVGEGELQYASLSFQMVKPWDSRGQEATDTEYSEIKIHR

Trypanosoma cruzi = assay: Trypanosoma cruzi phosphomannomutase and mannose-1-phosphate guanylyltransferase assay; assay type: functional; settings: 10 µM
[5] = biological target: T2, Arginase-2, mitochondrial (Homo sapiens) (UniProt P78540); assay: in vitro enzyme assay to detect the production of urea directly proportional to the activity of Arginase II; assay type: functional; settings: 33.3 µM; note: in the data most compounds retested in dose-response had high values
T2 sequence (whole entry): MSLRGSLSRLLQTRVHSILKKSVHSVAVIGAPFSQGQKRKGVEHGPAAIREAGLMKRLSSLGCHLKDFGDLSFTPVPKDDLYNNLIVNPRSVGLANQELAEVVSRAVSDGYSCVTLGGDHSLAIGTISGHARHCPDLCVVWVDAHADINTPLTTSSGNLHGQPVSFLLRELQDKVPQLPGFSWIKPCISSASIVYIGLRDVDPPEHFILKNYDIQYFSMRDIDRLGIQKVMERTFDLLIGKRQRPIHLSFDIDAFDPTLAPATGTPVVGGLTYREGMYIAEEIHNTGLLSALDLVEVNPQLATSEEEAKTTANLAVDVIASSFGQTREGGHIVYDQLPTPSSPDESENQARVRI

[6] = biological target: T3, Proteasome subunit beta (Trypanosoma cruzi) (UniProt O96673); assay: Trypanosoma cruzi proteasome chymotrypsin-like activity (TcProtChymo) assay.; note: in the data most compounds retested in dose-response had high values; assay type: functional; settings: 9.37 µM
T3 sequence (whole entry): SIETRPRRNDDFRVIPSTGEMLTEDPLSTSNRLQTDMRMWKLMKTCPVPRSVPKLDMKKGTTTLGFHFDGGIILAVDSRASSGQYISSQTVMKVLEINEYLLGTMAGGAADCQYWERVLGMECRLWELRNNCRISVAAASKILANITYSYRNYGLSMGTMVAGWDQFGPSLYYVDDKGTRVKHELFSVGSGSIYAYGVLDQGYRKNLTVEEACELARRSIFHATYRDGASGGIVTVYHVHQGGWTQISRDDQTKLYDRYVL

Homo sapiens = species: Homo sapiens; assay: To identify inhibition of the IFN signalling (Jak-Stat) pathway via expression of an eGFP reporter gene under the control of an IFN-stimulated response element (ISRE) containing MxA promoter.; assay type: functional; settings: 30 µM
[7] = biological target: T4, Tyrosyl-tRNA synthetase, putative (Trypanosoma cruzi (strain CL Brener)) (UniProt Q4DSP6); assay: Trypanosoma cruzi tyrosyl tRNA synthetase (TcYRS) _High Tyrosine SOP; assay type: functional; settings: 30 µM; note: in the data most compounds retested in dose-response had high values
T4 sequence (whole entry): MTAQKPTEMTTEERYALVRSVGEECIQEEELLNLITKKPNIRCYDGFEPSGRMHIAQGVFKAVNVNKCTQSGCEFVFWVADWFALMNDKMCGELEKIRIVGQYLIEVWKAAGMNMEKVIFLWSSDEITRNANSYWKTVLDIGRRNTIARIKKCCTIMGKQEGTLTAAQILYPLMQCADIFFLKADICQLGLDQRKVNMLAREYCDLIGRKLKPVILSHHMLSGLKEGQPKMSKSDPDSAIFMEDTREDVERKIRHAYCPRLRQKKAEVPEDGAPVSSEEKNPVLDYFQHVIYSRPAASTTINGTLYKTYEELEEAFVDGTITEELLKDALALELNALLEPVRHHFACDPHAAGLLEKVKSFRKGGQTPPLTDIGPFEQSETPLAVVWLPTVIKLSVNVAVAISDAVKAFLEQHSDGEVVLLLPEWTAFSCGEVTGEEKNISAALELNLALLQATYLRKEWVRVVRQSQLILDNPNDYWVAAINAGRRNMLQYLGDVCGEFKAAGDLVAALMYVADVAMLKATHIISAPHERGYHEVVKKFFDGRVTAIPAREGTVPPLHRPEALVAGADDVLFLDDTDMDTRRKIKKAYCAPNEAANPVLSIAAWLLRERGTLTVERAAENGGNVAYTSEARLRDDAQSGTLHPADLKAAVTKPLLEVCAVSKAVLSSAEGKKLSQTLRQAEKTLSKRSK

[8] = biological target: T4, Tyrosyl-tRNA synthetase, putative (Trypanosoma cruzi (strain CL Brener)); assay: Trypanosoma cruzi tyrosyl tRNA synthetase (TcYRS) SOP; assay type: functional; settings: 30 µM
[9] = biological target: Chromo domain-containing protein 1 (Saccharomyces cerevisiae (strain ATCC 204508 / S288c) (Baker's yeast)) (UniProt P32657); assay: ScCHD-1 Enzyme Inhibition Assay; assay type: functional; settings: 30 µM; note: in the data most compounds retested in dose-response had high values
Chromo domain-containing protein 1 (Saccharomyces cerevisiae (strain ATCC 204508 / S288c) (Baker's yeast)), sequence (P32657 whole entry, the tested form may be a part): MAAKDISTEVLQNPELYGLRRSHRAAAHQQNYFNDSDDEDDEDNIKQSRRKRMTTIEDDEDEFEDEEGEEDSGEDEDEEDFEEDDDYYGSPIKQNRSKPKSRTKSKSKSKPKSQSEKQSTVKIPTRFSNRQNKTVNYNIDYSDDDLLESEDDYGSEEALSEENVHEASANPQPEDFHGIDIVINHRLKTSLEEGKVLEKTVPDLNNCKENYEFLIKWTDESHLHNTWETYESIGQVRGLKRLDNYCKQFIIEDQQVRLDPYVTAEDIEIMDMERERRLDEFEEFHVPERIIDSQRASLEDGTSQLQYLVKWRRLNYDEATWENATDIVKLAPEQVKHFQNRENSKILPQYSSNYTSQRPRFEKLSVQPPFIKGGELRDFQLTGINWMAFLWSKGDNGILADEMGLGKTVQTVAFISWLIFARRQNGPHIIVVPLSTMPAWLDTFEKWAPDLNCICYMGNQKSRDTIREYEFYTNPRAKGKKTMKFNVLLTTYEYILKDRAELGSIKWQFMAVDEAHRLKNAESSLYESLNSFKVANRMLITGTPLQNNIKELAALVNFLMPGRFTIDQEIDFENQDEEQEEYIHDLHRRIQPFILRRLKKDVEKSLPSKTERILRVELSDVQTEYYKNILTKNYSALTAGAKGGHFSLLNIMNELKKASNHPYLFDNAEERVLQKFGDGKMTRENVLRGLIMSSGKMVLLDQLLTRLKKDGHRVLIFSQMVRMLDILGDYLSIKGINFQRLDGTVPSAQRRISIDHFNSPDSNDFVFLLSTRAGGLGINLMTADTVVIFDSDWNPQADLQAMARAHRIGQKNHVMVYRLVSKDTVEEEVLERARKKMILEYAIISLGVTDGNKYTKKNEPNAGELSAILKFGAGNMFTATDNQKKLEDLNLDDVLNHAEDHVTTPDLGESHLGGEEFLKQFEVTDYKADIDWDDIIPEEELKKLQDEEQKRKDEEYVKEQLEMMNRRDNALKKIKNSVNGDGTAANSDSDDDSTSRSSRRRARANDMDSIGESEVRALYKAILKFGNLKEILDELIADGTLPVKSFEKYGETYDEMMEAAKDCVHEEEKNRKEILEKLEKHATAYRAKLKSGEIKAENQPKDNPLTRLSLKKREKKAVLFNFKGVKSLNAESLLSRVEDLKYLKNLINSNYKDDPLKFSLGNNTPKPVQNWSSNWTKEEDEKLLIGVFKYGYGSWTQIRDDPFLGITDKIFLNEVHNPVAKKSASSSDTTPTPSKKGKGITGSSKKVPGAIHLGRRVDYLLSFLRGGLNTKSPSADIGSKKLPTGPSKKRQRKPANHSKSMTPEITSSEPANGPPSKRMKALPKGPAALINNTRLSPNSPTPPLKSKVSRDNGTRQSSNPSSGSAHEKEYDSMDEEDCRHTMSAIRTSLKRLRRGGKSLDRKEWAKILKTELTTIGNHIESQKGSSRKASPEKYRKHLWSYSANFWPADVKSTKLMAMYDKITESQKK

| SMILES | Percent Effect [1] | Percent Effect [2] | Percent Effect [3] | Percent Effect [4] | Percent Effect (Trypanosoma cruzi) | Percent Effect [5] | Percent Effect [6] | Percent Effect (Homo sapiens) | Percent Effect [7] | Percent Effect [8] | Percent Effect [9] |
| --- | --- | --- | --- | --- | --- | --- | --- | --- | --- | --- | --- |
| CCS(=O)(=O)N1CCc2ccc(NC(=O)Nc3cccc(SC)c3)cc21 | -1.43% | -20.8% | 1.15% | 1.13% | 0.69% | -3.23% | 17.6% | 77.5% | -48.7% | -73.1% | -5.8% |
| Cc1cc(NC(=O)NCc2cccnc2OC(C)C)n(C)n1 | -2.88% | 8.86% | 1.26% | 3.66% | 0.103% | -1.07% | 19.4% | 4.52% | 3.12% | 12.7% | -22.1% |
| Cc1cc(CN(C)C(=O)C2CCCN(C(=O)c3cccs3)C2)no1 (stereo unspecified) | -3.6% | 10.4% | 1.53% | 10.4% | 3.64% | -9.65% | 15.5% | -5.21% | 5.38% | 16.1% | -2.24% |
| Cc1nc(CN2CCN(C(=O)COCc3ccccc3)CC2)no1 | -3.03% | 5.41% | -6.7% | 10.7% | 5.96% | 0.744% | 9.19% | -1.99% | -2.15% | 3.7% | -7.9% |
| Cc1ccc(CC(=O)N2Cc3nccn3CC(CN(C)C)C2)cc1 (stereo unspecified) | 2.93% | 11% | -4.31% | 9.23% | 0.198% | 5.59% | 15.3% | 20.1% | 8.33% | 16.1% | -2.84% |
| O=C(Nc1ccc(CCN2CCC(O)CC2)cc1)Nc1cccnc1 | -1.45% | 5.41% | -3.72% | 8.33% | -1.54% | -1.91% | 18.4% | 8.03% | 6.88% | 4.88% | -3.57% |
| CCc1nc(C2CCCN(C(=O)c3ccc(OC(C)C)nc3)C2)no1 (stereo unspecified) | -8.81% | 5.2% | -0.62% | -8.98% | -3.43% | 3.16% | 1.05% | 15.9% | -0.952% | 0% | -17.8% |
| Cc1occc1C(=O)N1CCC2(CC1)CC(c1cccnc1)C(=O)N2C (stereo unspecified) | -1.69% | 10.7% | -2.33% | 5.45% | -1.74% | -19.9% | 5.64% | -9.07% | 2.08% | 12.5% | -5.44% |
| CCC(=O)N1CCC2(COCc3c(C)nc(N(C)C)nc32)C1 (stereo unspecified) | -9.59% | 0% | 0.948% | 16.9% | -0.586% | -0.417% | 10.7% | 4.78% | 0% | 3.66% | -4.5% |
| CS(=O)(=O)CCNC(=O)C1(c2cccc(Cl)c2)CCCCC1 | -7.1% | -1.39% | 0.793% | -3.56% | -1.46% | -2.65% | 6.14% | 13.7% | -4.21% | -7.69% | -0.434% |
| COCCN1CCC(CN(CC2CCCO2)C(=O)CCNC(C)=O)CC1 (stereo unspecified) | -1.45% | -4.17% | -2.84% | -5.53% | -1.26% | 0.883% | 1.75% | -4.52% | 0% | 0% | 1.82% |
| O=C1COC2(CCN(Cc3ccc(F)cc3)CC2)CN1 | -4.15% | 2.7% | 2.05% | -2.96% | 6.25% | -0.417% | 10.2% | -6.9% | 5.94% | 15.8% | -6.08% |
| CCCS(=O)(=O)N1CCC2(CN(c3cnn(C)c3)C(=O)CN2C)C1 (stereo unspecified) | 1.02% | 10.8% | 5.11% | -11.2% | -4.69% | 0.833% | 20.4% | 6.16% | 6.93% | 8.54% | 1.55% |
| Cc1cnn(CC2CCCCN2Cc2nnc(-c3ccco3)o2)c1 (stereo unspecified) | -5.16% | 13.5% | -9.36% | 20.3% | 3.11% | -5.61% | 13.3% | 7.01% | 8.37% | 18.5% | -11.7% |
| COC(=O)c1sccc1NC(=O)C1CCCN1C(=O)c1ccco1 (stereo unspecified) | -0.782% | -15.3% | 13.2% | -14.9% | -8.84% | -3.53% | 20.4% | 1.28% | -3.16% | 2.56% | -2.51% |
| Cc1nccn1CCC1CCCCN1Cc1ccc(N(C)C)nc1 (stereo unspecified) | -1.41% | 5.33% | -3.72% | -2.2% | -6.91% | 4.69% | 21.4% | 9.79% | 0.546% | 11.1% | -5.71% |
